Test results taken from PubChem BioAssay AID1745856 (National Center for Advancing Translational Sciences (NCATS), 2022).
The whole screen tested about 120,000 compounds, of which about 270 (0.23%) were called active. About 5% were inconclusive and are not listed. The call rests on the fitted dose curve. What follows is part of a selection rich in actives, with near analogues and random picks from the rest.

assay: Primary qHTS Assay for Foot and Mouth Disease Virus Antivirals against NCGC Sytravon and CBC Compound Libraries: Firefly Luciferase Signal; settings: FMDV antiviral cell assay; series mostly up to 57.5 µM; activity change, negative = inhibition: at the top concentration; further: nearly all actives have a fitted effect of over 60% in size
On the % scale 0 is the no-effect control and ±100 the full control effect; potency means the concentration at half of the fitted maximal effect.

Compound | Potency | activity change, negative = inhibition
O=C(CSc1nc2ncccc2c(=O)n1-c1ccccc1)NC(=O)NC1CC1 | – | -8.22% (inactive)
Cc1ccc(NC(=O)c2nc(S(=O)(=O)Cc3cccc(C)c3)ncc2Cl)cc1 | 22.4 µM (active) | –
COc1ccccc1NC(=O)c1cc2ccccc2cc1OCC(N)=O | – | 16.9% (inactive)
CCC(C)n1cc(/C=C2\NC(=O)N(CC)C2=O)c2ccccc21 (stereo not drawn) | – | -13.7% (inactive)
Cc1cc(=O)n2c3ccccc3n(CC(O)CNc3ccc(Cl)cc3)c2c1C#N (stereo not drawn) | – | -3.73% (inactive)
Cc1ccccc1NC(=O)Cn1cc(C(=O)c2cccs2)c2ccccc21 | – | 7.93% (inactive)
Cc1ccc(-c2cc(C(=O)N3CCCCCC3)c3ccccc3n2)o1 | – | 31.5% (inactive)
COc1ccc(NC(C)=O)cc1S(=O)(=O)NC(c1ccc(F)cc1)c1cccs1 (stereo not drawn) | – | -11.3% (inactive)
NC(=O)Cn1nc(-c2cccc([N+](=O)[O-])c2)c2ccccc2c1=O | – | -7.8% (inactive)
CCCCC(CC)CNc1ncnc2sccc12 (stereo not drawn) | 8.91 µM (active) | –
COc1ccc(C(=O)COC(=O)Cc2c(Cl)cccc2Cl)c(OC)c1 | – | 11.5% (inactive)
Cc1nccn1CCc1nc2cc(NC(=O)C(C)C)ccc2n1C | – | -8.8% (inactive)
CCSc1ncc(Cl)c(C(=O)Nc2cc(C)ccc2C)n1 | – | -12.3% (inactive)
Cc1ccc(-c2ccc(CCC(=O)O)n2NC(=O)c2ccc(F)cc2)cc1 | – | 21.6% (inactive)
Cc1cccc(-c2nc3cc(NC(=O)CC(C)C)ccc3o2)c1 | – | 120% (inactive)
O=S(=O)(c1ccc(Sc2nnnn2C2CCCC2)nc1)N1CCOCC1 | – | -10.7% (inactive)
O=c1[nH]c(=O)n(CCc2ccccc2)c2nccc(-c3ccc(Cl)cc3)c12 | – | -0.9% (inactive)
O=C(NCc1ccc(F)cc1)c1cc(S(=O)(=O)C2CCS(=O)(=O)C2)ccc1F (stereo not drawn) | – | 17.7% (inactive)
COc1cc(NC(=O)Cn2c3c(c(=O)n2-c2ccccc2)Cc2cc(Cl)ccc2O3)cc(OC)c1 | – | 81.6% (inactive)
Cc1ccc(NC(=O)C(Sc2ccccc2)c2ccccc2)cc1C (stereo not drawn) | – | 52.1% (inactive)
O=C(NCc1coc(-c2cccs2)n1)c1ccc(C(F)(F)F)cc1 | – | 39.9% (inactive)
Fc1ccc(-c2ccc(CNCc3ccccc3)o2)cc1 | – | 136% (inactive)
Cc1nc(NC(=O)C(C)Sc2nnc(-c3ccccc3F)n2CC(C)C)sc1C (stereo not drawn) | – | -18% (inactive)
C=CCn1c(-n2nc(C)cc2C)nc2c1c(=O)n(CCOCC)c(=O)n2C | – | 8.16% (inactive)
CC1CCn2c(nc3cc(C(=O)N4CCN(c5ccccc5)CC4)ccc32)C1 (stereo not drawn) | – | 102% (inactive)
CC1CCN(C(=O)c2cccnc2-c2nc3ccccc3s2)CC1 | – | -0.889% (inactive)

Compound | Potency | activity change, negative = inhibition
CCC1CCCCN1S(=O)(=O)c1ccc(NC(=O)c2cc(-c3ccc(OC)cc3)on2)cc1 (stereo not drawn) | – | 18.9% (inactive)
C(=N\N=C(c1ccccc1)c1ccccc1)/c1c[nH]c2ccccc12 | – | 0% (inactive)
Cn1nc(CC(=O)Nc2cccc(Cl)c2)c2ccccc2c1=O | 8.91 µM (active) | –
O=C(O)c1c(F)c(F)c(F)c(F)c1-c1ccccc1 | – | -7.11% (inactive)
CC(C(=O)Nc1cccc(C#N)c1)n1nnc(-c2cccc(C(F)(F)F)c2)n1 (stereo not drawn) | – | -10.8% (inactive)
COC(=O)c1ccc(S(=O)(=O)Nc2cccc(C(=O)OC)c2)cc1 | – | 6.65% (inactive)
COc1ccccc1-c1nc(C#N)c(NCc2ccccc2)o1 | – | 0% (inactive)
COC(=O)c1cccc(N=Cc2cc(Cl)ccc2O)c1 | – | 0% (inactive)
CCCCN(CCCNC(=O)c1cc(Nc2ccccc2OC)nc2ccccc12)c1ccccc1 | – | -0.272% (inactive)
Cc1cc(O)c2c(C)c(CC(=O)Nc3nc4ccccc4[nH]3)c(=O)oc2c1 | – | 1.93% (inactive)
Cc1cccc(C)c1Nc1nc(-c2ccccc2)cs1 | – | 164% (inactive)
COc1ccc(-c2noc(-c3cccc(OCC(=O)N4CCCC4)c3)n2)cc1 | – | 161% (inactive)
CCCNc1c(NC(=O)Nc2ccccc2C)c(=O)oc2ccccc12 | – | 15.8% (inactive)
CC(NC(=O)C(=O)Nc1cc(Cl)ccc1Cl)c1ccccc1 (stereo not drawn) | – | 0% (inactive)
CCC(CC)NC(=O)COC(=O)c1ccc(C)c(C)c1 | – | -0.24% (inactive)
CC(Cn1cccn1)NC(=O)c1cc(Cl)c2c(c1)OCO2 (stereo not drawn) | – | 0% (inactive)
CC(Sc1nc2ccccc2n1C)C(=O)NCc1ccc2c(c1)OCO2 (stereo not drawn) | – | 13% (inactive)
Cc1nc2ccc(C)c(C)c2s1 | – | 1.16% (inactive)
CCOc1ccccc1OCC(=O)Nc1cccc2ncccc12 | 8.91 µM (active) | –
O=S(=O)(NCC12CC3CC(CC(C3)C1)C2)c1cccs1 | – | 0.0354% (inactive)
Cc1cccc(NC(=O)c2cc3cc(Br)ccc3oc2=O)c1 | – | 16.6% (inactive)
COc1ccc(C(=O)Nc2c(NCC3CCCCC3)c3ccccc3oc2=O)cc1OC | – | -1.4% (inactive)
Cc1ccc(NC(=O)c2cccc(CS(C)=O)c2)c(C)c1 (stereo not drawn) | – | 0% (inactive)
Cc1cccc(C)c1NC(=O)CN(C)CC(=O)NC(=O)NCc1ccccc1 | – | -5.49% (inactive)
Cc1ccc(N2CCN(C(=O)c3nn(C)c4c3CCc3sccc3-4)CC2)c(C)c1 | – | 18% (inactive)
CCOc1ccccc1-c1nn2c(CN3CCCCC3)nnc2s1 | – | -3.75% (inactive)

Compound | Potency | activity change, negative = inhibition
CCN(CC)c1ccc(NS(=O)(=O)c2cc(-c3cc(C)no3)ccc2C)c(C)c1 | – | -2.71% (inactive)
Cc1noc(C)c1CS(=O)(=O)c1ccc(Cl)cc1 | – | -0.357% (inactive)
CC(=O)Nc1ccc(C(=O)COc2ncnc3sccc23)cc1 | – | 18.7% (inactive)
O=C(Cc1ccccc1)Nc1ccc2oc(-c3ccc(F)cc3)nc2c1 | – | 108% (inactive)
COC(=O)CCCn1c(C)cc(C(=O)COC(=O)c2nccnc2N)c1C | – | 155% (inactive)
CC(C)C(=O)NC(Nc1cccc(Cl)c1Cl)C(Cl)(Cl)Cl (stereo not drawn) | – | 3.54% (inactive)
COc1ccc(/C=C2\CCc3ccccc3C2=O)cc1Br | – | 203% (inactive)
Cc1cnc(NC(=O)c2nc(C)n(-c3ccc(F)cc3)n2)s1 | – | 180% (inactive)
COCCN(CCOC)C(=O)Cc1n[nH]c(=O)c2ccccc12 | – | 2.66% (inactive)
CCN(C(=O)CSc1nc(-c2ccccc2Cl)nc2cc(=O)[nH]n12)c1ccccc1 | – | 42.8% (inactive)
COc1ccc2c(C)c(CC(=O)NCc3ccccc3Cl)c(=O)oc2c1 | – | 17.9% (inactive)
O=C(c1cccs1)c1cn(CCOc2ccc(Cl)cc2)c2ccccc12 | – | 4.11% (inactive)
O=S(Cc1ccccc1)Cc1cccc(F)c1 (stereo not drawn) | – | 2.48% (inactive)
COc1c(C)cccc1C(=O)Nc1cccc2ncccc12 | – | 9.76% (inactive)
CCOc1cc(/C=C2\NC(=O)NC2=O)cc(Br)c1OCc1cccc2ccccc12 | – | 6.16% (inactive)
CC(NC(=O)Cn1nnn(-c2ccccc2)c1=O)c1ccccc1 (stereo not drawn) | – | -1.05% (inactive)
Cc1c(Cl)cccc1N(CC(=O)Nc1c(C)n(C)n(-c2ccccc2)c1=O)S(C)(=O)=O | – | -3% (inactive)
O=C(Nc1cccc(I)c1)c1ccc2c3c(cccc13)CC2 | – | 81.5% (inactive)
COc1ccc(/C(=N/OC(=O)c2cccc(F)c2)c2nccc3cc(OC)c(OC)cc23)cc1OC | – | 13.5% (inactive)
Cc1ccc2c(Cl)cc(Cl)c(OCC(=O)N3CCCCCC3)c2n1 | – | -7.4% (inactive)
CC(Sc1nnc(CCC(N)=O)n1C1CC1)C(=O)c1c[nH]c2ccccc12 (stereo not drawn) | – | 0.749% (inactive)
COc1cccc(CNC(=O)COC(=O)c2c(F)cccc2F)c1 | – | 18.7% (inactive)
COc1ccc(CN(C(=O)COc2ccc(C)cc2)c2ccccn2)cc1OC | – | 89.2% (inactive)
COc1ccc(C=O)cc1OCc1c(F)cccc1Cl | – | 7.96% (inactive)
CCCCn1c(=O)[nH]c(=O)c2c1nc(-c1ccc(OCC#N)c(OC)c1)n2C | – | -6.14% (inactive)
COc1ccc2c(C)c(CC(=O)Nc3nnc(C(C)C)s3)c(=O)oc2c1OC | – | 14.8% (inactive)
